This is an account of results in the supplement of paper PMC13172266.

Test in all cases: cell proliferation relative to vehicle (% of vehicle); higher = less growth inhibition
Common to all, as to settings: 72 h

For assay [1], the system named is U2932 TK216-resistant clone 2. The method in brief:
(§1)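 Growth medium with 10% FBS at 37°C and 5% CO2 was used to culture U2932, an ABC-DLBCL line, in parental form and as two clones rendered resistant to an ETS-targeting agent by repeated exposure over almost a year. These cells received compounds from a 348-member targeted inhibitor library at 500 nM or 50 nM for 72 h, followed by 4 h of MTT, a 25% SDS stop and an absorbance read on a Cytation 3. The percentage of proliferating cells is reported relative to DMSO vehicle.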

For assay [2], the system named is U2932 TK216-resistant clone 3. The method in brief: as §1
The subject of a further assay is U2932 parental. In a few lines:
as §1

Consider `O=c1cc(-c2cccc3c2Sc2ccccc2S3)oc(N2CCOCC2)c1`, for which the cell proliferation was found to be 108 in assay [1] (50 nM); 102 in assay [1] (500 nM); 98.8 in assay [2] (50 nM); 95.3 in assay [2] (500 nM); 102 with U2932 parental (50 nM); 103 with U2932 parental (500 nM).

Turning to `COc1nc(OCc2cccc(-c3ccccc3)c2C)ccc1CNCCNC(C)=O` [PD-1/PD-L1 inhibitor 2], the cell proliferation in assay [1] (50 nM) is 95.9; in assay [1] (500 nM), 89; in assay [2] (50 nM), 94.4; in assay [2] (500 nM), 82.7; with U2932 parental (50 nM) it was 104; with U2932 parental (500 nM) it was 91.5.

Take `CCN(c1cc(-c2ccc(CN3CCOCC3)cc2)cc(C(=O)NCc2c(C)cc(C)[nH]c2=O)c1C)C1CCOCC1`: the cell proliferation is 92.4 in assay [1] (50 nM); 80.1 in assay [1] (500 nM); 96.4 in assay [2] (50 nM); 87.6 in assay [2] (500 nM); 89.5 in the assay on U2932 parental (50 nM); 82.5 in the assay with U2932 parental (500 nM).

Turning to `O=C(O)C(=O)O.[NH-][C@@H]1CCCC[C@H]1[NH-].[Pt+2]` [Oxaliplatin], the cell proliferation is 104 in assay [1] (50 nM); 99 in assay [1] (500 nM); 105 in assay [2] (50 nM); 96.6 in assay [2] (500 nM); 96.8 in the assay with U2932 parental (50 nM); 93.2 with U2932 parental (500 nM).

In the case of `O=C(c1cc(Cc2n[nH]c(=O)c3ccccc23)ccc1F)N1CCN(C(=O)C2CC2)CC1`, the cell proliferation stood at 103 in assay [1] (50 nM); 99.3 in assay [1] (500 nM); 103 in assay [2] (50 nM); 103 in assay [2] (500 nM); 99.6 in the assay on U2932 parental (50 nM); 94.9 in the assay with U2932 parental (500 nM).

As to `CN1CCC(Nc2nc(Nc3ccc(Oc4ccccc4)cc3)c3c(=O)[nH]cc(Br)c3n2)CC1`, the cell proliferation in assay [1] (50 nM) is 100; in assay [1] (500 nM) it was 83.1; in assay [2] (50 nM), 99.4; in assay [2] (500 nM) it was 83.4; in the assay with U2932 parental (50 nM), 89.6; in the assay on U2932 parental (500 nM), 85.5.

For `Cc1ccc(-c2cc(C(F)(F)F)nn2-c2ccc(S(N)(=O)=O)cc2)cc1` [Celecoxib], the cell proliferation in assay [1] (50 nM) is 99.8; in assay [1] (500 nM), 95.6; in assay [2] (50 nM), 104; in assay [2] (500 nM) it was 98.7; with U2932 parental (50 nM), 101; in the assay on U2932 parental (500 nM), 100.

As to `Cn1cnc([N+](=O)[O-])c1Sc1ncnc2[nH]cnc12` [Azathioprine], the cell proliferation came out at 100 in assay [1] (50 nM); 98.4 in assay [1] (500 nM); 103 in assay [2] (50 nM); 103 in assay [2] (500 nM); 97.5 in the assay on U2932 parental (50 nM); 103 with U2932 parental (500 nM).

Consider `O=C(O)C1(C(=O)O)CCC1.[NH2-].[NH2-].[Pt+2]` [Carboplatin], for which the cell proliferation worked out at 99.7 in assay [1] (50 nM); 104 in assay [1] (500 nM); 90.2 in assay [2] (50 nM); 99.1 in assay [2] (500 nM); 104 in the assay with U2932 parental (50 nM); 95.3 in the assay with U2932 parental (500 nM).

For `COc1cccc(-c2cc(F)ccc2C2Cc3nc(N)nc(C)c3C(=O)N2)n1` (stereo unspecified), the cell proliferation is 6.3 in assay [1] (50 nM); 4.81 in assay [1] (500 nM); 22.6 in assay [2] (50 nM); 18.7 in assay [2] (500 nM); 7.13 in the assay with U2932 parental (50 nM); 6.37 in the assay with U2932 parental (500 nM).

`O=C(Nc1cc(C(F)(F)F)cc(C(F)(F)F)c1)c1cc(Cl)ccc1O`: the cell proliferation in assay [1] (50 nM) came to 103; in assay [1] (500 nM), 104; in assay [2] (50 nM), 109; in assay [2] (500 nM), 102; in the assay on U2932 parental (50 nM), 102; in the assay on U2932 parental (500 nM), 101.

`COc1cc([C@@H]2c3cc4c(cc3[C@@H](O[C@@H]3O[C@@H]5CO[C@@H](c6cccs6)O[C@H]5[C@H](O)[C@H]3O)[C@H]3COC(=O)[C@H]23)OCO4)cc(OC)c1O` [Teniposide]: the cell proliferation in assay [1] (50 nM) is 59; in assay [1] (500 nM) it was 8.54; in assay [2] (50 nM), 83; in assay [2] (500 nM), 19.8; in the assay on U2932 parental (50 nM), 67.7; with U2932 parental (500 nM) it was 16.8.

Regarding `CO[C@@H](C(=O)N1Cc2[nH]nc(NC(=O)c3ccc(N4CCN(C)CC4)cc3)c2C1)c1ccccc1`, the cell proliferation in assay [1] (50 nM) worked out at 97.2; in assay [1] (500 nM) it was 84; in assay [2] (50 nM), 77.8; in assay [2] (500 nM), 71.7; in the assay on U2932 parental (50 nM), 71.8; in the assay with U2932 parental (500 nM) it was 69.5.

As for `CCOC(=O)C1=C(N)Oc2ccc(Br)cc2C1C(C#N)C(=O)OCC` (stereo unspecified), the cell proliferation in assay [1] (50 nM) stood at 103; in assay [1] (500 nM), 95.7; in assay [2] (50 nM), 109; in assay [2] (500 nM) it was 100; in the assay with U2932 parental (50 nM), 98.4; in the assay on U2932 parental (500 nM), 97.6.

`Oc1ccc(/C=C/c2cc(O)cc(O)c2)cc1` [Resveratrol]: the cell proliferation stood at 102 in assay [1] (50 nM); 111 in assay [1] (500 nM); 102 in assay [2] (50 nM); 106 in assay [2] (500 nM); 103 in the assay on U2932 parental (50 nM); 101 in the assay with U2932 parental (500 nM).

Regarding `COC(=O)Nc1ccc(-c2nc(N3CCOCC3)c3cnn(C4CCN(C(=O)OC)CC4)c3n2)cc1`, the cell proliferation in assay [1] (50 nM) came out at 107; in assay [1] (500 nM), 55.1; in assay [2] (50 nM), 101; in assay [2] (500 nM), 56.4; in the assay with U2932 parental (50 nM), 101; in the assay on U2932 parental (500 nM) it was 46.9.

On to `COc1cc(F)c(F)c(Nc2ccc(I)cc2F)c1NS(=O)(=O)C1(C[C@H](O)CO)CC1` [Refametinib (RDEA119, Bay 86-9766)], for which the cell proliferation was found to be 104 in assay [1] (50 nM); 92.6 in assay [1] (500 nM); 105 in assay [2] (50 nM); 97.1 in assay [2] (500 nM); 92.8 in the assay with U2932 parental (50 nM); 96.2 with U2932 parental (500 nM).

As for `CC(C)(C#N)c1cc(Cn2cncn2)cc(C(C)(C)C#N)c1` [Anastrozole], the cell proliferation in assay [1] (50 nM) turned out to be 99.8; in assay [1] (500 nM), 108; in assay [2] (50 nM) it was 103; in assay [2] (500 nM) it was 101; with U2932 parental (50 nM), 105; in the assay on U2932 parental (500 nM), 96.7.

In the case of `CN(CCOc1ccc(CC2SC(=O)NC2=O)cc1)c1ccccn1` (stereo unspecified) [Rosiglitazone], the cell proliferation in assay [1] (50 nM) came out at 100; in assay [1] (500 nM) it was 101; in assay [2] (50 nM) it was 98.8; in assay [2] (500 nM), 104; in the assay with U2932 parental (50 nM), 94; in the assay on U2932 parental (500 nM), 95.2.

Regarding `O=C(O)c1ccc(-c2c[nH]c3ncc(-c4ccccc4)cc23)cc1C1CCCC1`, the cell proliferation in assay [1] (50 nM) came to 107; in assay [1] (500 nM) it was 100; in assay [2] (50 nM) it was 97.4; in assay [2] (500 nM), 105; in the assay on U2932 parental (50 nM) it was 105; with U2932 parental (500 nM), 107.

As for `NCC(=O)Nc1ccc(-n2nc(C(F)(F)F)cc2-c2ccc3c(ccc4ccccc43)c2)cc1`, the cell proliferation is 99.6 in assay [1] (50 nM); 84.6 in assay [1] (500 nM); 95.3 in assay [2] (50 nM); 72.8 in assay [2] (500 nM); 96.2 in the assay on U2932 parental (50 nM); 82.4 in the assay with U2932 parental (500 nM).
